Here are results for 10 molecules from PubChem BioAssay (EPA / NIEHS).

Active and inactive are the calls of the source. The calls were made as follows: active = hit-call score of the fitted dose curve at least 0.9, where 1 is the maximum; inactive = score below 0.9.

This assay can be described thus: CCTE_Shafer_MEA_dev_per_network_spike_spike_percent: CCTE's Neural Network Formation Assay for Percent of Spikes in a Network Spike, Shafer Lab (AID 2284054). On the procedure: CCTE_Shafer_MEA_dev assay is conducted using Axion Biosystems 48 well microelectrode array (MEA) plates and Maestro recording system. Each well of the MEA plate contains a grid of 16 microelectrodes embedded in the culture surface. Electrically active cells, such as neurons, can be cultured over the electrodes, and electrical activity in these cells can be recorded extracellularly. The spontaneous firing of neurons is captured from each electrode on a microsecond timescale providing both temporally and spatially precise data. […] The CCTE_Shafer_MEA_dev assay uses primary cultures of rat cortical neurons. Recordings are made on days post-plating 5, 7, 9 and 12. As these cultures mature over time, neural networks develop functional activity and form cohesive networks in which electrical activity can be highly coordinated. CCTE_Shafer_MEA_dev_per_network_spike_spike_percent is 1 of 19 assay components of the CCTE_Shafer_MEA_dev assay. It measures the percent of spikes (action potential firings) in a network spike (temporally-clustered group of spikes across multiple electrodes) as the number of spikes that occur within a 0.05 s time window at the peak of a network spike divided by the total number of spikes during a recording in a microelectrode array (MEA) using Axion Biosystems Maestro 768 channel amplifier with the AxIS adaptive spike detector. To collapse across multiple recordings made on days post-plating 5, 7, 9 and 12, the trapezoidal area-under-the-curve of the component is calculated.Data from the assay component CCTE_Shafer_MEA_dev_per_network_spike_spike_percent was analyzed into 1 assay endpoint. This assay endpoint, CCTE_Shafer_MEA_dev_per_network_spike_spike_percent, was analyzed in the negative analysis fitting direction relative to DMSO as the negative control and baseline of activity. Using a type of functional reporter, gain or loss-of-signal activity can be used to understand electrical activity.
On the day prior to culture, each well was coated thoroughly with 150 uL of 0.05% polyethyleneimine (PEI, Sigma Cat P3143) in 50 mM HEPES (Sigma Cat H7523) at a pH of 8. The plate was incubated at 37C for one hour. PEI was rinsed out with 500 uL of sterile water three times. Plates were stored at 4C until the day of culture. This culture was plated at a seeding density of 1.5 x 10^5 cells/well on a 48-well MEA plate, prepared as described above. Cells were administered via a 25 uL media/laminin ([…]; Sigma Cat L2020-1MG) drop directly onto the microelectrode array, as adding the cells with the laminin results in better attachment than pre-coating with laminin. After 2 hours, an additional 475 uL of cortical media was added and the cells returned to the incubator. Exposure starts at day 0 of plating and is continued over twelve days of network development until the experiment is terminated. Cells are fed with fresh medium on DIV 5 and 9, following the recordings on those days. The entire volume of media in the well is exchanged and any vehicle or compound treatment is renewed. Complete details are found in OP-NHEERL/ISTD/SBB/TJS/2015-03-r0 (available on request, email shafer.tim@epa.gov). Measurement of the electrical activity is non-invasive, and recordings can be made from the same plate over multiple different days of the culture. In cortical neurons, this allows for the measurement of extracellular action potentials over the period during which networks form in the MEA plate.
For orientation: AC50 means the midpoint of the concentration-response curve, whichever way the signal moves. Take `CCC(C)(C)C(=O)O[C@H]1C[C@@H](C)C=C2C=C[C@H](C)[C@H](CC[C@@H]3C[C@@H](O)CC(=O)O3)[C@H]21`: the AC50 is 844 nM (active). Regarding `O=C1CCC(N2C(=O)c3ccccc3C2=O)C(=O)N1` (stereo not given), the outcome was inactive. As to `CC[C@H]1OC(=O)[C@H](C)[C@@H](O[C@H]2C[C@@](C)(OC)[C@@H](O)[C@H](C)O2)[C@H](C)[C@@H](O[C@@H]2O[C@H](C)C[C@H](N(C)C)[C@H]2O)[C@](C)(O)C[C@@H](C)C(=O)[C@H](C)[C@@H](O)[C@]1(C)O`, the molecule was classed as inactive. Same read-out and setting: then `Nc1nc2ncc(CNc3ccc(C(=O)N[C@@H](CCC(=O)O)C(=O)O)cc3)nc2c(=O)[nH]1`, with “inactive”. For `NC(=O)NO`, the molecule was called inactive. As to `CNCc1ccc(NC(=O)c2c[nH]c3c2C(=O)CCC3)cc1`, the result was inactive. Turning to `COc1ccc(-n2nc(C(F)F)cc2-c2ccc(S(C)=O)cc2)cc1` (stereo not given), the molecule was classed as inactive. Still for that read-out and setting: then `O=P(OC(CCl)CCl)(OC(CCl)CCl)OC(CCl)CCl`, with “inactive”. Regarding `Cn1c(=O)c2c(ncn2C)n(C)c1=O`, the result was inactive.

Consider `CC[C@H](C)C(=O)O[C@H]1C[C@@H](C)C=C2C=C[C@H](C)[C@H](CC[C@@H]3C[C@@H](O)CC(=O)O3)[C@H]21`, for which the AC50 was 1770 nM (active).
